Peg3 prom inh-1: reduces Peg3 promoter-driven luciferase expression in HeLa; HeLa PEG-Prom luciferase reporter, luminescence, overnight; inhibition, % at 20 µM; 360,000 compounds, 1.7% hits; AID 588405;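 active = inhibition of at least 50% at 20 µM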
PAX8 inh HTS: inhibitors of PAX8 transcriptional activity in RMG-I cells. RMG-I TPO-luciferase reporter, SteadyGlo, 24 h. inhibition, % at 12.6 µM. 360,000 compounds, 1.2% hits. AID 652154;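 active = mean replicate inhibition at least 60% with every replicate also reaching 60%; inconclusive = only one of the two criteria is met; inactive = mean below 60% and not all replicates reaching 60%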;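 also: luciferase light reporting Pax8 driven TPO promoter activity; plate controls were median of neutral control wells for no effect and mitoxantrone controls for full effect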
TRPM1 prom inh: reduces MITF-dependent TRPM1 promoter luciferase signal | SK-MEL-5 TRPM1 promoter luciferase, 24 h | 330,000 compounds, 0.83% hits | AID 488899 | inhibition, % at 12.5 µM;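 active = mean inhibition across replicates of 60% or more, whatever share of single replicates reaches that level; inconclusive = some that reach 60%, reason not given; inactive = mean inhibition across replicates below 60%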
HIF-2a inh: inhibitors of HIF-2a. 786-0 RCC cells HIF-2a reporter, luciferase luminescence, overnight. inhibition, % at 18.8 µM. 360,000 compounds, 0.72% hits. AID 624352;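 active = inhibition of the luminescence signal of 40% or more relative to plate controls, in a single-dose primary screen at 18.75 µM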
LMP1 NFkB inh: Epstein-Barr LMP1 NF-kappaB reporter inhibition | LMP1-induced NF-kappaB luciferase reporter cells, luminescence | 350,000 compounds, 0.69% hits | inhibition, % at 12.5 µM; in the data active = inhibition above about 41%; inconclusive = no clear call, values can overlap the other calls;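 also: 0% = neutral control wells and 100% = reference inhibitor control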
Shn3 3UTR inh: inhibitors of Schnurri-3 3'UTR reporter in osteoblasts. Clone20 osteoblast Shn3 3'UTR firefly luciferase, 24 h. inhibition, % at 12.5 µM. 360,000 compounds, 0.52% hits. AID 588674;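 active = mean inhibition of at least 75% with every replicate also reaching 75%; inconclusive = mean inhibition at least 75% but some replicate below; inactive = mean inhibition below 75%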;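 also: 0% = median of neutral control wells and 100% = pilot-screen positive control compound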
Peg3 prom inh-2: confirmation of Peg3 promoter inhibitors. shares compounds with Peg3 prom inh-1. AID 602417. inhibition, % at 20 µM. 1,300 compounds, 84% hits. HeLa PEG-Prom luciferase reporter, luminescence, overnight;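 active = at 20 µM dose, 40% or more inhibition averaged across four replicates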
* = called active by the depositor; u = inconclusive; x = not tested or not shown; ! = not active in a repeat. An excerpt weighted towards active compounds, which were near 2.8% of everything screened.

SMILES | Peg3 prom inh-1 | PAX8 inh HTS | TRPM1 prom inh | HIF-2a inh | LMP1 NFkB inh | Shn3 3UTR inh | Peg3 prom inh-2
Fc1ccc(-n2nnc(-c3cccnc3)n2)cc1 | -268 | -174 | -65 | -215 | -20 | -87 | x
COC(=O)C1=C(C)N(Cc2ccccc2)C(=NCc2cc(OC)c(OC)c(OC)c2)N[C@H]1c1cccc(F)c1 | -10 | x | -7 | 1 | 4 | 15 | x
O=[N+]([O-])c1cccc(/C=N/Nc2nc(N3CCOCC3)nc(N3CCOCC3)n2)c1 | 0 | 2 | -4 | 13 | 17 | 13 | x
COc1ccc(S(=O)(=O)N(C)C[C@H]2OCCCC[C@H](C)Oc3ccc(NS(=O)(=O)c4cccs4)cc3C(=O)N([C@H](C)CO)C[C@H]2C)cc1 | x | -6 | x | x | x | x | x
NC(c1csc(NC(=O)Nc2ccccc2)n1)C1CCCCC1 (stereo not given) | 48 | -3 | x | -11 | x | -20 | x
Cc1noc(C)c1NC(=O)Nc1cccc2c1O[C@@H](CN(C)Cc1ccccc1)[C@@H](C)CN([C@@H](C)CO)C2=O | x | -8 | x | x | x | x | x
COCCN(C(=O)COC(=O)/C=C/c1ccc(Cl)c(Cl)c1)c1c(N)n(Cc2ccccc2)c(=O)[nH]c1=O | 5 | 8 | 12 | 12 | 11 | 12 | x
CCN(CCN(C)C)C(=O)C1CCN(S(=O)(=O)c2c(C)noc2/C=C/c2ccccc2F)CC1 | 90* | 36 | 45 | -2 | -7 | -8 | 51*
Cc1ccc(S(=O)(=O)CCSC(=N)N)cc1 | 55* | 69* | -1 | -4 | -6 | -19 | 47*
O=C(C[C@H]1CC[C@@H]2[C@H](COC[C@H](O)CN2Cc2cc(F)ccc2F)O1)NCc1ccc(F)cc1 | x | -7 | x | x | x | x | x
CC1(C)Cc2c(cnn2-c2ccc(F)cc2)C(NC(=O)CCN2CCCCO2)C1 (stereo not given) | -16 | x | -4 | -29 | 4 | -9 | x
O=S(=O)(NC1CC(NS(=O)(=O)OCC(Cl)(Cl)Cl)C2CCCCC12)OCC(Cl)(Cl)Cl (stereo not given) | 57* | x | 10 | -32 | -9 | 15 | 93*
O=C(Nc1nc2ccccc2[nH]1)c1ccccc1F | 93* | x | 87* | 75* | 77* | 80 | 81*
COc1ccc(-c2nc3c(c(SCC(=O)N4CCOCC4)n2)Cc2c(CO)cnc(C)c2O3)cc1 | 54* | 18 | 5 | 2 | 1 | 10 | 40*
O=C1C(=C2SCCCS2)CC/C1=C\c1ccc(F)cc1 | 86* | x | 59 | 65* | 77* | 23 | 43*
COc1cccc(NC(=O)CN(C)C(=O)c2cccnc2Nc2cccc(C(F)(F)F)c2)c1 | 69* | x | 28 | 9 | -20 | 31 | 73*
NS(=O)(=O)c1ccc(CCNc2nn3c(-c4ccc(F)c(Cl)c4)cnc3s2)cc1 | 67* | x | x | 34 | x | 58 | 95*
C[C@@H]1CN([C@@H](C)CO)C(=O)c2cccc(NC(=O)C3CCCCC3)c2O[C@H]1CN(C)S(=O)(=O)c1cn(C)cn1 | x | 6 | x | x | x | x | x
NC(N)=N/N=C/c1ccc(Cl)cc1Cl | 69* | -7 | 13 | -46 | 8 | 15 | 83*
CC(=O)Nc1ccc(S(=O)(=O)N(Cc2cccnc2)Cc2cc3ccccc3[nH]c2=O)cc1 | 56* | 71* | 4 | -13 | -6 | -5 | 46*
Clc1ccc(CN2CCc3c([nH]c4ccccc34)C2)cc1Cl | 81* | 10 | 3 | 27 | -10 | 1 | 23
N#CC1C=Cc2ccccc2N1C(=O)c1ccccc1 (stereo not given) | 9 | 37 | 2 | 11 | -2 | 0 | x
O=C(N/N=C/c1cc([N+](=O)[O-])ccc1O)c1ccc(COc2ccc3c(c2)CCC3)o1 | 52* | x | 47 | -24 | -48 | 88* | 45*
COC1CC(C)C(OC)c2cc(O)cc(c2O)NC(=O)C(C)=CC=CC(C)C(OC(N)=O)C(C)=CC(C)C1OC (stereo not given) | 57* | 15 | 72* | 29 | 48* | -1 | 48*
CN=c1sc2c(n1C)C(=O)c1ccccc1C2=O | 88* | -5 | 93* | -98 | 4 | 3 | 91*
SMILES | Peg3 prom inh-1 | PAX8 inh HTS | TRPM1 prom inh | HIF-2a inh | LMP1 NFkB inh | Shn3 3UTR inh | Peg3 prom inh-2
O=c1[nH]c(=O)n(C2OC(CO)C(O)C2O)cc1F (stereo not given) | 75* | x | -13 | 5 | -14 | 71 | 75*
CC1(C)CC(=O)C2=C(C1)N1C(=C(C#N)C2c2ccccc2Cl)N=C(N)c2ccccc21 (stereo not given) | 43 | 2 | -2 | -11 | 11 | 6 | x
Cc1ccc(-c2nc3ncccc3o2)cc1NC(=O)CC(C)C | 2 | -8 | 3 | 5 | -3 | -6 | x
CSc1nnc(NC(=O)c2ccc3c(c2)OCO3)s1 | 52* | -98 | 41 | -13 | 68* | 54 | 15
Cc1cccc(CNc2ncnc3ccc(-c4cccnc4)cc23)c1 | 19 | -3 | 5 | 32 | -4 | 24 | x
CC(C)CC#Cc1ccc2c(c1)O[C@@H](CN(C)C(=O)c1cnccn1)[C@H](C)CN([C@H](C)CO)S2(=O)=O | x | -11 | x | x | x | x | x
CC(C)c1cn(CC[C@H]2CC[C@@H](NS(=O)(=O)c3ccccc3)[C@H](CO)O2)nn1 | x | -10 | x | x | x | x | x
Cc1sc(NC(=O)c2sc3nc4c(C)cccc4cc3c2N)c(C#N)c1C | -3 | x | -42 | -14 | -42 | 21 | x
C[C@@H]1CN([C@H](C)CO)C(=O)c2cc(NC(=O)Nc3ccccc3)ccc2O[C@@H](C)CCCCO[C@H]1CN(C)C(=O)Cc1ccccc1 | x | 37 | x | x | x | x | x
O=S(=O)(c1ccc(F)cc1)N1C[C@@H]2[C@H](c3ccccc31)[C@H](CO)N2Cc1ccccc1Cl | x | 2 | x | x | x | x | x
O=C(C[C@@H]1C[C@@H]2c3cc(NC(=O)Nc4ccc(C(F)(F)F)cc4)ccc3O[C@@H]2[C@@H](CO)O1)NCc1ccccn1 | x | 1 | x | x | x | x | x
COc1ccc(C[C@H]2CN3C(=NC[C@@H]3Cc3ccc(O)cc3)N2C[C@H](C)NC(=O)CCC2CCCCC2)cc1 | 63* | 27 | -4 | -11 | -1 | 6 | 29
O=C(C=Cc1ccccc1)Nc1ccccc1 | -177 | -124 | -25 | -172 | 4 | -44 | x
Cc1ccc(-c2nn3c(-c4ccco4)nnc3c3ccccc23)cc1S(=O)(=O)NCC1CCCO1 (stereo not given) | 56* | x | 4 | 5 | -6 | 22 | 32
C[C@@H]1CN([C@H](C)CO)C(=O)c2cc(NS(=O)(=O)c3cccs3)ccc2O[C@@H](C)CCCCO[C@H]1CN(C)C(=O)C1CCCCC1 | x | 25 | x | x | x | x | x
C=CCN=C1NN=C(c2cc(C)n(CC=C)c2C)CS1 | 74* | 15 | 84* | 58* | 53* | 72 | 82*

Assay outcomes from PubChem.
